Data as given in PubChem BioAssay (NCATS).
Inconclusive results are not listed. The source made the active and inactive calls. The call rests on the fitted dose curve; in most records, active means well fitted curve in the direction sought with a large enough effect; inconclusive means small, poorly fitted or top-dose-only effect, or another doubt; inactive means no such curve, though single readings can be large; an effect the other way counts as inactive or inconclusive.

Legend:
CP252 = assay: qHTS profiling for inhibitors of Plasmodium falciparum proliferation (AID 504749);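 further: 0% = DMSO vehicle and full inhibition = artemisinin control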; settings: P. falciparum in erythrocytes, SYBR Green DNA, 72 h; series mostly up to 28.7 µM
Summary of the method: (§1)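 Parasite proliferation within erythrocytes, 72 h exposure. Endpoint: SYBR Green I fluorescence after overnight lysis at room temperature. Controls: 0.29 uM artemisinin, DMSO.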

CP256 = assay: as above; settings: P. falciparum in erythrocytes, SYBR Green DNA, 72 h; series mostly up to 28.7 µM
Summary of the method: as §1

CP260 = assay: as above; settings: P. falciparum in erythrocytes, SYBR Green DNA, 72 h; series mostly up to 28.7 µM
Summary of the method: as §1

CP265 = assay: as above; settings: P. falciparum in erythrocytes, SYBR Green DNA, 72 h; series mostly up to 28.7 µM
Summary of the method: as §1

CP266 = assay: as above; settings: P. falciparum in erythrocytes, SYBR Green DNA, 72 h; series mostly up to 28.7 µM
Summary of the method: as §1

CP268 = assay: as above; settings: P. falciparum in erythrocytes, SYBR Green DNA, 72 h; series mostly up to 28.7 µM
Summary of the method: as §1

CP269 = assay: as above; settings: P. falciparum in erythrocytes, SYBR Green DNA, 72 h; series mostly up to 28.7 µM
Summary of the method: as §1

CP286 = assay: as above; settings: P. falciparum in erythrocytes, SYBR Green DNA, 72 h; series mostly up to 28.7 µM
Summary of the method: as §1

CP291 = assay: as above; settings: P. falciparum in erythrocytes, SYBR Green DNA, 72 h; series mostly up to 28.7 µM
Summary of the method: as §1

CP297 = assay: as above; settings: P. falciparum in erythrocytes, SYBR Green DNA, 72 h; series mostly up to 28.7 µM
Summary of the method: as §1

CP305 = assay: as above; settings: P. falciparum in erythrocytes, SYBR Green DNA, 72 h; series mostly up to 28.7 µM
Summary of the method: as §1

CP315 = assay: as above; settings: P. falciparum in erythrocytes, SYBR Green DNA, 72 h; series mostly up to 28.7 µM
Summary of the method: as §1

CP325 = assay: as above; settings: P. falciparum in erythrocytes, SYBR Green DNA, 72 h; series mostly up to 28.7 µM
Summary of the method: as §1

CP329 = assay: as above; settings: P. falciparum in erythrocytes, SYBR Green DNA, 72 h; series mostly up to 28.7 µM
Summary of the method: as §1

CP335 = assay: as above; settings: P. falciparum in erythrocytes, SYBR Green DNA, 72 h; series mostly up to 28.7 µM
Summary of the method: as §1

Dd2 = assay: as above; settings: P. falciparum in erythrocytes, SYBR Green DNA, 72 h; series mostly up to 28.7 µM
Summary of the method: as §1

FAB9 = assay: as above; settings: P. falciparum in erythrocytes, SYBR Green DNA, 72 h; series mostly up to 28.7 µM
Summary of the method: as §1

GB4 = assay: as above; settings: P. falciparum in erythrocytes, SYBR Green DNA, 72 h; series mostly up to 28.7 µM
Summary of the method: as §1

HB3 = assay: as above; settings: P. falciparum in erythrocytes, SYBR Green DNA, 72 h; series mostly up to 28.7 µM
Summary of the method: as §1

JCK = assay: as above; settings: P. falciparum in erythrocytes, SYBR Green DNA, 72 h; series mostly up to 28.7 µM
Summary of the method: as §1

N140 = assay: as above; settings: P. falciparum in erythrocytes, SYBR Green DNA, 72 h; series mostly up to 28.7 µM
Summary of the method: as §1

P93_24 = assay: as above; settings: P. falciparum in erythrocytes, SYBR Green DNA, 72 h; series mostly up to 28.7 µM
Summary of the method: as §1

P94_40 = assay: as above; settings: P. falciparum in erythrocytes, SYBR Green DNA, 72 h; series mostly up to 28.7 µM
Summary of the method: as §1

PAD = assay: as above; settings: P. falciparum in erythrocytes, SYBR Green DNA, 72 h; series mostly up to 28.7 µM
Summary of the method: as §1

PC15 = assay: as above; settings: P. falciparum in erythrocytes, SYBR Green DNA, 72 h; series mostly up to 28.7 µM
Summary of the method: as §1

PC26 = assay: as above; settings: P. falciparum in erythrocytes, SYBR Green DNA, 72 h; series mostly up to 28.7 µM
Summary of the method: as §1

PC49 = assay: as above; settings: P. falciparum in erythrocytes, SYBR Green DNA, 72 h; series mostly up to 28.7 µM
Summary of the method: as §1

SC27B = assay: as above; settings: P. falciparum in erythrocytes, SYBR Green DNA, 72 h; series mostly up to 28.7 µM
Summary of the method: as §1

TAB113 = assay: as above; settings: P. falciparum in erythrocytes, SYBR Green DNA, 72 h; series mostly up to 28.7 µM
Summary of the method: as §1

TAB165 = assay: as above; settings: P. falciparum in erythrocytes, SYBR Green DNA, 72 h; series mostly up to 28.7 µM
Summary of the method: as §1

[1] = qHTS assay to identify inhibitors of the type 1 interferon - major histocompatibility complex class I in skeletal muscle: Counter screen cell viability and HiBit confirmation (AID 1347412); settings: iHSKM muscle cells + IFN-b, HiBiT or CellTiter-Glo, 24 h, at 45.9 µM (top of the series); further: on the % scale 0 is the no-effect control and ±100 the full control effect
Summary of the method: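 CRISPR HLA-B*08:01-HiBit immortalized human myoblasts (C25cl48) stimulated with 4 ng/ml IFN-beta and compounds (12-point 1:3, top 46 uM final) for 24 h at 37 C. Duplicate plates read by HiBit lytic luminescence or CellTiter Glo ATP.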
Further: nearly all actives have a fitted effect of over 60% in size.

C=C1/C(=C\C=C2/CCC[C@]3(C)[C@@H]([C@H](C)CCCC(C)(C)O)CC[C@@H]23)C[C@@H](O)C[C@@H]1O
inactive: Potency (CP252) | Potency (CP256) | Potency (CP260) | Potency (CP265) | Potency (CP266) | Potency (CP268) | Potency (CP269) | Potency (CP286) | Potency (CP291) | Potency (CP297) | Potency (CP305) | Potency (CP315) | Potency (CP325) | Potency (CP329) | Potency (CP335) | Potency (Dd2) | Potency (FAB9) | Potency (GB4) | Potency (HB3) | Potency (JCK) | Potency (N140) | Potency (P93_24) | Potency (P94_40) | Potency (PAD) | Potency (PC15) | Potency (PC26) | Potency (PC49) | Potency (SC27B) | Potency (TAB113) | Potency (TAB165) | activity change, negative = inhibition ([1]; HiBiT) -12.1% | activity change, negative = inhibition ([1]; Viability) -5.56%
